What all share (test): yeast three-hybrid, YBZ-1, SC-Leu-His + 0.5 mM 3-AT, 4 days
Holding throughout (conditions): tags: N-Gal4 AD-HA kept; label: inside an RPR1-promoter hybrid RNA with tandem MS2 sites; ssRNA

The target of test [1] is PUM1 PUF domain R5-KYY (Homo sapiens, UniProt Q14671 828-1176, C1007K;R1008Y;Q1011Y). The method in brief: (§1)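 Each repeat of the Pumilio-1 PUF domain was randomized at its three base-contacting residues, and these libraries were co-expressed from a centromeric plasmid with matching RNA elements in strain YBZ-1. After four days on SC-Leu (input) or SC-Leu-His + 0.5 mM 3-AT (selection), the repeat regions were PCR-amplified and Illumina-sequenced. The interaction score compares variant frequency between input and selection as a log change, computed in log2 with a pseudocount of 1 for absent variants.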

Test [2] has as its target PUM1 PUF domain R3-TRR (Homo sapiens, UniProt Q14671 828-1176, C935T;Q939R). The method in brief: as §1
In test [3] the target is PUM1 PUF domain R4-WSC (Homo sapiens, UniProt Q14671 828-1176, N971W;H972S;Q975C). The method in brief:
as §1

The target of test [4] is PUM1 PUF domain R4-EHL (Homo sapiens, UniProt Q14671 828-1176, N971E;Q975L). In short, it runs like this:
as §1

Test [5] concerns the target PUM1 PUF domain R4-SPS (Homo sapiens, UniProt Q14671 828-1176, N971S;H972P;Q975S). The method in brief:
as §1

The target of test [6] is PUM1 PUF domain R7-RRF (Homo sapiens, UniProt Q14671 828-1176, S1079R;N1080R;E1083F). The method in brief: as §1
The target in test [7] is PUM1 PUF domain R3-EWG (Homo sapiens, UniProt Q14671 828-1176, C935E;R936W;Q939G). In short, it runs like this: as §1
Test [8] has as its target PUM1 PUF domain R2-RKG (Homo sapiens, UniProt Q14671 828-1176, N899R;Y900K;Q903G). The method in brief: as §1
For test [9], the target named is PUM1 PUF domain R2-AWW (Homo sapiens, UniProt Q14671 828-1176, N899A;Y900W;Q903W). The method in brief: as §1
Test [10] addresses PUM1 PUF domain R5-FNG (Homo sapiens, UniProt Q14671 828-1176, C1007F;R1008N;Q1011G). In short, it runs like this:
as §1

In test [11] the target is PUM1 PUF domain R5-GNW (Homo sapiens, UniProt Q14671 828-1176, C1007G;R1008N;Q1011W). The method in brief:
as §1

PUM1 PUF domain R5-KYY, sequence (Q14671 828-1176 C1007K/R1008Y/Q1011Y): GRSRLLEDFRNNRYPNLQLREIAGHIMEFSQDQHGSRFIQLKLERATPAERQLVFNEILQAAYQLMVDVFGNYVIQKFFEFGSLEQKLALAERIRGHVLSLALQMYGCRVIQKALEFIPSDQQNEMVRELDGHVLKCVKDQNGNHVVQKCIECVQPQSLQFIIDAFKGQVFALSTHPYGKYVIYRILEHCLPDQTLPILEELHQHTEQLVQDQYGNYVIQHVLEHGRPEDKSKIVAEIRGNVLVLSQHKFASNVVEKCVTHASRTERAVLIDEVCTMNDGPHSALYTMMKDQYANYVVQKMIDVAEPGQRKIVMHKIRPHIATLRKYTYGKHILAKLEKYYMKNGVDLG
PUM1 PUF domain R3-EWG, sequence (Q14671 828-1176 C935E/R936W/Q939G): as the sequence (Q14671 828-1176 C1007K/R1008Y/Q1011Y) above, with C108E, R109W, Q112G, K180C, Y181R, Y184Q counted along it
PUM1 PUF domain R4-SPS, sequence (Q14671 828-1176 N971S/H972P/Q975S): as the sequence (Q14671 828-1176 C1007K/R1008Y/Q1011Y) above, with N144S, H145P, Q148S, K180C, Y181R, Y184Q counted along it
PUM1 PUF domain R2-RKG, sequence (Q14671 828-1176 N899R/Y900K/Q903G): as the sequence (Q14671 828-1176 C1007K/R1008Y/Q1011Y) above, with N72R, Y73K, Q76G, K180C, Y181R, Y184Q counted along it
PUM1 PUF domain R5-FNG, sequence (Q14671 828-1176 C1007F/R1008N/Q1011G): as the sequence (Q14671 828-1176 C1007K/R1008Y/Q1011Y) above, with K180F, Y181N, Y184G counted along it
PUM1 PUF domain R2-AWW, sequence (Q14671 828-1176 N899A/Y900W/Q903W): as the sequence (Q14671 828-1176 C1007K/R1008Y/Q1011Y) above, with N72A, Y73W, Q76W, K180C, Y181R, Y184Q counted along it
PUM1 PUF domain R7-RRF, sequence (Q14671 828-1176 S1079R/N1080R/E1083F): as the sequence (Q14671 828-1176 C1007K/R1008Y/Q1011Y) above, with K180C, Y181R, Y184Q, S252R, N253R, E256F counted along it
PUM1 PUF domain R5-GNW, sequence (Q14671 828-1176 C1007G/R1008N/Q1011W): as the sequence (Q14671 828-1176 C1007K/R1008Y/Q1011Y) above, with K180G, Y181N, Y184W counted along it

“GGCUAGAACUAGUGGAUCCCCCGGCGCCCGGCGGCUCGAGCCCGGGUAAGUGUCAAUAGUCUGCAUGCCGCCGGGCGCCAUGCCUGCAGGUCGACUCUAGAAAACAUG”: in [1], the binding signal is 3.07 log2 enrichment (interaction score). As to “GGCUAGAACUAGUGGAUCCCCCGGCGCCCGGCGGCUCGAGCCCGGGUAAGUGUAACUAGUCUGCAUGCCGCCGGGCGCCAUGCCUGCAGGUCGACUCUAGAAAACAUG”, in [2], the binding signal was 5.18 log2 enrichment (interaction score).

Regarding “GGCUAGAACUAGUGGAUCCCCCGGCGCCCGGCGGCUCGAGCCCGGGUAAGUGUACAUAGUCUGCAUGCCGCCGGGCGCCAUGCCUGCAGGUCGACUCUAGAAAACAUG”, the binding signal in test [3] was 2.22 log2 enrichment (interaction score); in [4] it was 1.89 log2 enrichment (interaction score); in test [5] it was 1.66 log2 enrichment (interaction score).

Consider “GGCUAGAACUAGUGGAUCCCCCGGCGCCCGGCGGCUCGAGCCCGGGUAAGUCUAAAUAGUCUGCAUGCCGCCGGGCGCCAUGCCUGCAGGUCGACUCUAGAAAACAUG”, for which the binding signal in test [6] is 3.82 log2 enrichment (interaction score). Consider “GGCUAGAACUAGUGGAUCCCCCGGCGCCCGGCGGCUCGAGCCCGGGUAAGUGUAAUUAGUCUGCAUGCCGCCGGGCGCCAUGCCUGCAGGUCGACUCUAGAAAACAUG”, for which the binding signal in [2] is 3.68 log2 enrichment (interaction score); in test [7], 3.95 log2 enrichment (interaction score). For the sequence “GGCUAGAACUAGUGGAUCCCCCGGCGCCCGGCGGCUCGAGCCCGGGUAAGUGUAAAGAGUCUGCAUGCCGCCGGGCGCCAUGCCUGCAGGUCGACUCUAGAAAACAUG”, the binding signal in [8] is 4.62 log2 enrichment (interaction score); in test [9], 0.42 log2 enrichment (interaction score). For “GGCUAGAACUAGUGGAUCCCCCGGCGCCCGGCGGCUCGAGCCCGGGUAAGUGUUAAUAGUCUGCAUGCCGCCGGGCGCCAUGCCUGCAGGUCGACUCUAGAAAACAUG”, the binding signal in [10] is 3.1 log2 enrichment (interaction score); in [11] it was 3.72 log2 enrichment (interaction score); in test [1], 2.56 log2 enrichment (interaction score). “GGCUAGAACUAGUGGAUCCCCCGGCGCCCGGCGGCUCGAGCCCGGGUAAGUGUAAGUAGUCUGCAUGCCGCCGGGCGCCAUGCCUGCAGGUCGACUCUAGAAAACAUG”: the figures for the binding signal in test [2] and in [7] were 1.75 log2 enrichment (interaction score) and 4.81 log2 enrichment (interaction score), respectively.

The values above are taken from paper PMC8384837, “Expanding the binding specificity for RNA recognition by a PUF domain”.
